The values below come from PubChem BioAssay AID540333 (Southern Research Specialized Biocontainment Screening …, 2011).

Out of some 10,000 compounds screened, about 320 (3.2%) were called active. Cut-off read from the data, not from the text of the source: active = CPE inhibition mostly above about 9.1% (no sharp cut-off); inactive = mostly below about 7.2%. This excerpt belongs to a sample that is enriched for actives.

A short description of the experiment: Dengue virus cytopathic effect inhibitors, cell-based, CPE readout, HTS (AID 540333). The following applies: Dengue virus CPE inhibition in host cells, at 20 µM; stronger effect = higher value. For orientation: Protection from cytopathic effect is a common read-out in antiviral testing.
Take `COc1cccc(SCc2noc(C(=O)NCCCN3CCOCC3)c2C(=O)NCCCN2CCOCC2)c1`: the CPE inhibition was 0.255% (inactive). For `Cc1cc(C)cc(NC(=O)CSc2nc3c(oc4ccccc43)c(=O)n2-c2ccccc2)c1` the value was 0.68% (inactive); for `CCOc1ccc(/C=N/OCC(=O)NC(c2ccccc2)c2ccccc2)cc1`, 13.1% (active); for `Cc1ccc2c(c1)/C(=N/N1C(=O)c3ccccc3C1=O)C(=O)N2`, “inactive”. For `Cc1cccc(C)c1-n1c(SCC(=O)N2CC(=O)Nc3ccccc32)nc2ccccc2c1=O` the value was 1.7% (inactive); for `C/C(=N\Nc1ccc(Cl)c(Cl)c1)c1ccc(-n2ccnc2)cc1`, “inactive”. For `NC(=O)CSc1nc2c(c(=O)n1-c1ccccc1)C1(CCCCC1)Cc1ccccc1-2` the value was 13.4% (active); for `Cc1nn(-c2ccccc2)c(Cl)c1/C=C(\C#N)C(=O)NC(C)C`, 20% (active). Turning to `O=C(Nc1cccc(Cl)c1)c1ccc(F)c(S(=O)(=O)NCc2cccs2)c1`, the CPE inhibition is 11.8% (active). To `Cc1ccc(NS(=O)(=O)c2ccc(C3CCCCC3)cc2)cc1` belongs 21.5% (active); to `C=CCc1ccc(OCCOc2cccc3cccnc23)c(OC)c1`, 1.16% (inactive); to `CC(C)(C)c1ccc(S(=O)(=O)N2CCCCC2)cc1`, 9.75% (active). Take `CCCN1C(=O)/C(=N\OCC(=O)NC23CC4CC(CC(C4)C2)C3)c2ccccc21`: the CPE inhibition was 22.5% (active).

Consider `Cc1ccc(-n2c(SCC(=O)Nc3cccc(S(N)(=O)=O)c3)nc3ccccc32)cc1`, for which the CPE inhibition was 10.4% (inactive). To `O=C(Nc1ccc(-c2nc3ccccc3[nH]2)cc1)c1ccccc1NS(=O)(=O)c1ccc(F)cc1` belongs 0.325% (inactive). For `C[C@@H](NC(=O)c1ncn(Cc2ccccc2)c1C(=O)N[C@H](C)c1ccccc1)c1ccccc1` the value was 13.8% (active); for `O=C1[C@@H]2[C@@H]3C[C@@H]([C@H]4ON=C(c5ccc(Cl)cc5)[C@@H]34)[C@@H]2C(=O)N1c1ccc2c(c1)OCO2`, “inactive”; for `COc1cccc(NC(=S)N2CCc3cc(OC)c(OC)cc3C2COc2ccc3c(C)cc(=O)oc3c2)c1` (stereo not drawn), 0.46% (inactive). Turning to `O=C(CSc1ccc(Cl)cc1)Nc1cccc(-c2nnc(-c3ccco3)o2)c1`, the CPE inhibition was 0.905% (inactive).

In the case of `CCCn1c(SC(C(=O)Nc2cccc(OC)c2)c2ccccc2)nc2ccccc2c1=O` (stereo not drawn), the CPE inhibition is 0.175% (inactive).

As to `CC(C)Oc1ccc(C(CC(=O)N(C)CCC#N)c2ccc(F)cc2)cc1` (stereo not drawn), the CPE inhibition is 0.65% (inactive). On to `COC(=O)[C@H]1[C@H](CCc2ccccc2)NC(=O)N(Cc2ccccc2)[C@@H]1C`, for which the CPE inhibition result is “inactive”.

Take `O=C(c1cc([N+](=O)[O-])ccc1N1CCCCC1)N1CCCC1`: the CPE inhibition was 0.545% (inactive). Regarding `O=C(CNC(=O)c1ccc2ccccc2c1)OCC(=O)N1CCN(S(=O)(=O)c2ccc3ccccc3c2)CC1`, the CPE inhibition result was “inactive”. Turning to `CC1=NN(c2ccccc2)C(=O)/C1=C/c1ccc[nH]1`, the CPE inhibition entry is “inactive”.

For the molecule `Fc1ccc(CSc2ncnc3scc(-c4ccccc4)c23)cc1`, the CPE inhibition was 1.17% (inactive). For `COc1ccc(NC(=O)COC(=O)CNS(=O)(=O)c2ccc(F)c(F)c2F)cc1OC`, the CPE inhibition entry was “inactive”. Take `CNC(=S)Nc1cc(Cl)ccc1Oc1ccccc1`: the CPE inhibition was 0.98% (inactive).

For the molecule `CCCCOc1ccc(/C=C/C(=O)OCC(=O)NC(=O)NCC(C)C)cc1OCC`, the CPE inhibition result was “inactive”. Take `S=C(Nc1ccc(Oc2ccccc2)cc1)NC1CCCCCC1`: the CPE inhibition was 0.02% (inactive).

Turning to `Cc1cccc(Nc2nnc(SCC(=O)NC3CCCc4ccccc43)s2)c1C` (stereo not drawn), the CPE inhibition is 14.5% (active). For the molecule `Cc1ccc(-c2nnc3ccc(SCC(=O)N4CCCc5ccccc54)nn23)cc1`, the CPE inhibition entry was “inactive”.

In the case of `O=C(OC(C(=O)Nc1ccc(Cl)cc1C(F)(F)F)c1ccccc1)c1c(Cl)cccc1Cl` (stereo not drawn), the CPE inhibition was 21.7% (active). Take `O=C(N/N=C/c1cc([N+](=O)[O-])ccc1O)NC12CC3CC(CC(C3)C1)C2`: the CPE inhibition was 0.635% (inactive). For `O=C(COC(=O)c1c(Cl)ccc(Cl)c1Cl)NC(=O)NCc1ccccc1`, the CPE inhibition was 0.78% (inactive). To `N#Cc1ccsc1NC(=O)CN(Cc1ccccc1)Cc1ccccc1` belongs 9.87% (active); to `Cc1cccc([C@@H]2[C@@H]3C(=O)N(Cc4ccccc4)C(=O)[C@@H]3[C@]3(CC(C)C)C(=O)N(c4cccc(Br)c4)C(=O)N23)c1`, 1.25% (inactive). Regarding `CCOC(=O)c1ccc(NC(=O)c2c(N)n(Cc3ccccc3)c(=O)[nH]c2=O)cc1`, the CPE inhibition entry is “inactive”. To `O=C1NC(=O)C(CC(=O)N(Cc2cccs2)C2(C(=O)NC3CCCC3)CCCCC2)N1` (stereo not drawn) belongs 0.025% (inactive); to `CCOc1ccc(NC(=O)CNC(=O)COc2ccccc2)cc1`, 0.38% (inactive). To `CC(C)c1ccc(NC(=S)NCCc2c[nH]c3ccccc23)cc1` belongs “inactive”; to `O=[N+]([O-])c1ccc(-c2nnc(-c3ccccc3)c(NCCCO)n2)cc1`, “inactive”; to `CC(C)CNC(=S)Nc1ccc(S(N)(=O)=O)cc1`, 0.36% (inactive). For `COc1ccccc1NC(=O)c1c(Nc2ccccc2F)sc(C(=O)Nc2cccc(Cl)c2)c1N` the value was 17.3% (active). For the molecule `CCCCCCCNC(=O)C1(CC2CC(c3cccc(Br)c3)=NO2)CCN(C(=O)C2(C)CC2)CC1` (stereo not drawn), the CPE inhibition is 2.1% (inactive).

As for `CCOC(=O)C1C(C(=O)OCC)C1(c1ccccc1)c1ccccc1` (stereo not drawn), the CPE inhibition was 0.545% (inactive). To `Cc1ccc(CC2SC(=Nc3ccccc3)N(c3ccccc3)C2=O)cc1` (stereo not drawn) belongs 4.75% (inactive); to `C[C@@]12C(=O)Nc3ccc(Br)cc3C(=O)N1[C@H]1c3cc(Cl)ccc3OC[C@@H]1[C@@H]2c1ccccc1`, 18.8% (active); to `Cc1ccc(NC(=S)NCCc2ccc(S(N)(=O)=O)cc2)cc1C`, “inactive”. Regarding `S=c1[nH]nc(COc2ccccc2)n1/N=C/c1cccs1`, the CPE inhibition entry was “inactive”.

As to `N#Cc1c(-c2ccccc2)nc(SCC(=O)Nc2ccccc2)[nH]c1=O`, the CPE inhibition result was “inactive”.

`Cc1cccc(CN2CCc3c(OCC(=O)N4CCCc5ccccc54)cccc3C2=O)c1`: the CPE inhibition was 4.05% (inactive). To `Cn1c(C=O)c(C#Cc2ccccc2)c2ccccc21` belongs “inactive”; to `N#CC(C#N)=Cc1ccc(-c2ccc(S(=O)(=O)N=C(N)N)cc2)o1`, 0.46% (inactive); to `O=C1CCCc2c1cc(-c1ccccc1)n2-c1ccc(O)cc1`, 1.72% (inactive). As for `COC(=O)N(NC(=O)C(O)(c1ccccc1)c1ccccc1)c1ccccc1`, the CPE inhibition is 1.2% (inactive).

Turning to `O=C(CSc1nc2ccccc2s1)NC1CCCc2ccccc21` (stereo not drawn), the CPE inhibition was 0.775% (inactive).

As for `O=C(CSc1nc2ccccc2[nH]1)Nc1ccc2c(c1)CCC2`, the CPE inhibition is 2.09% (inactive).

Consider `N#Cc1c(-c2ccc(Cl)cc2)c(C#N)c(=O)n(N)c1N`, for which the CPE inhibition is 0.43% (inactive). For `Cc1cccc(N2CCN(C(=S)NCc3ccco3)CC2)c1C` the value was 0.45% (inactive). Consider `COc1ccc(NC(=O)c2ccc(C#N)cc2)cc1NS(=O)(=O)c1ccc(F)cc1`, for which the CPE inhibition entry is “inactive”. To `CN(C)/N=C/c1ccc(Sc2ccc([N+](=O)[O-])cc2[N+](=O)[O-])o1` belongs 2.35% (inactive). For `Cc1cc(C(=O)NCC(=O)OCC(=O)N(C2CCCCC2)C2CCCCC2)ccc1[N+](=O)[O-]` the value was “inactive”. For `COc1ccccc1-c1coc2cc(OCC(=O)OCc3ccccc3)ccc2c1=O` the value was “inactive”. Consider `CCOc1cccc(C2NC(=S)NC(C)=C2C(=O)Nc2ccccc2)c1` (stereo not drawn), for which the CPE inhibition was 0.13% (inactive). For `Cc1ccc(COc2cccc3c2CCN(Cc2ccc(F)cc2)C3=O)cc1` the value was 23% (active); for `Cc1ccc(NC(=O)CSc2nn(-c3ccc(Cl)cc3)c(=S)s2)cc1S(=O)(=O)N(C)C`, 2.52% (inactive). For `O=C(CN1CCN(c2ccccc2)CC1)Nc1ccccc1Sc1ccccc1` the value was 15.7% (active). For `O=C1CC(c2ccccc2)Sc2nc(-c3ccccc3)c(-c3ccccc3)n21` (stereo not drawn) the value was “inactive”; for `CC(C)Sc1nnc(CNC(=O)C23CC4CC(CC(C4)C2)C3)n1Cc1ccccc1`, 14.9% (active); for `Cc1cccc(OCCC(=O)Nc2ccc(C)c(S(=O)(=O)N3CCCCC3)c2)c1`, 16.7% (active).

Take `CCCCn1c(O)c(N=NC(=O)c2ccco2)c2ccccc21`: the CPE inhibition entry was “inactive”. For `COc1ccccc1OCCOCCOc1ccccc1Cl` the value was “inactive”; for `COc1ccc(N(C(=O)CSCC(=O)Nc2cc(C)on2)C(C(=O)NC2CCCCC2)c2ccc(O)c(O)c2)cc1` (stereo not drawn), “inactive”; for `CC1(C)C=C(c2ccc(C=O)s2)CC(C)(C)N1C=O`, 0.13% (inactive). For `Cc1ccc(NC(=O)C(OC(=O)c2ccc(F)cc2)c2ccccc2)cc1Cl` (stereo not drawn), the CPE inhibition was 1.61% (inactive).

Consider `CCCCNC(=O)c1onc(CSc2ccccn2)c1C(=O)NCCCC`, for which the CPE inhibition was 1.85% (inactive).

Consider `CCOC(=O)c1c(C)[nH]c(C)c1C(=O)CSc1nc2ccccc2c(=O)n1-c1ccc(C)cc1`, for which the CPE inhibition entry is “inactive”. To `COc1ccccc1N(CC(=O)N/N=C/c1c(O)ccc2ccccc12)S(C)(=O)=O` belongs 0.02% (inactive). For `COC(=O)c1cc([N+](=O)[O-])ccc1N1CCN(Cc2ccccc2)CC1` the value was 0.06% (inactive); for `Cc1cccc(-c2nc(Nc3ccc(N4CCOCC4)cc3)c3ccccc3n2)c1`, “inactive”.

Take `COc1cc2c(cc1OC)C(=O)N1[C@H]3c4cc(Cl)ccc4OC[C@@H]3[C@H](c3ccccc3)[C@]1(C)C(=O)N2`: the CPE inhibition is 16.3% (active). As for `COc1cc(C(=O)OCC(=O)Nc2ccc(SC(F)F)cc2)cc(OC)c1OC`, the CPE inhibition result was “inactive”.
